According to the supplement of paper PMC8728848:
Many of the other results were omitted from the sample, so the strongest signals are more common in it than they were.

Key:
Assay in all cases: glycan array binding signal (z-score within array); higher = stronger binding
Conditions in all cases: glycan notation: IUPAC condensed, linker removed; mutation: E41G
Gal4S6S(b1-4)GlcNAc = target: Gal4S6S(b1-4)GlcNAc
Method in brief: (§1)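 Arrays were curated from the Consortium for Functional Glycomics database, 3228 in total, and kept only where the protein sequence was available. Binding is expressed as a within-array Z-score. This score was averaged across arrays of the same protein sequence at different concentrations or buffers and across linkers, and negative values can be read as non-binding.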

Gal6S(b1-4)Glc = target: Gal6S(b1-4)Glc
Method in brief: as §1

[1] = target: GalNAc(b1-3)Gal(a1-4)Gal(b1-4)GlcNAc
Method in brief: as §1

[2] = target: GlcNAc(b1-2)[GlcNAc(b1-4)]Man(a1-3)[GlcNAc(b1-4)][GlcNAc(b1-2)Man(a1-6)]Man(b1-4)GlcNAc(b1-4)GlcNAc
Method in brief: as §1

[3] = target: GlcNAc(b1-2)[GlcNAc(b1-6)]Man(a1-6)[GlcNAc(b1-2)Man(a1-3)]Man(b1-4)GlcNAc(b1-4)GlcNAc
Method in brief: as §1

[4] = target: GlcNAc(b1-3)Gal(b1-4)GlcNAc(b1-2)Man(a1-3)[GlcNAc(b1-3)Gal(b1-4)GlcNAc(b1-2)Man(a1-6)]Man(b1-4)GlcNAc(b1-4)GlcNAc
Method in brief: as §1

[5] = target: GlcNAc(b1-3)Gal(b1-4)GlcNAc(b1-3)Gal(b1-4)GlcNAc(b1-3)Gal(b1-4)GlcNAc(b1-3)Gal(b1-4)GlcNAc(b1-2)[GlcNAc(b1-3)Gal(b1-4)GlcNAc(b1-3)Gal(b1-4)GlcNAc(b1-3)Gal(b1-4)GlcNAc(b1-3)Gal(b1-4)GlcNAc(b1-6)]Man(a1-6)[GlcNAc(b1-3)Gal(b1-4)GlcNAc(b1-3)Gal(b1-4)GlcNAc(b1-3)Gal(b1-4)GlcNAc(b1-3)Gal(b1-4)GlcNAc(b1-2)Man(a1-3)]Man(b1-4)GlcNAc(b1-4)[Fuc(a1-6)]GlcNAc
Method in brief: as §1

[6] = target: GlcNAc(b1-6)Gal(b1-4)GlcNAc
Method in brief: as §1

Kdn(a2-3)Gal(b1-4)GlcNAc = target: Kdn(a2-3)Gal(b1-4)GlcNAc
Method in brief: as §1

[7] = target: Man(a1-2)Man(a1-2)Man(a1-3)Man
Method in brief: as §1

[8] = target: Man(a1-2)Man(a1-2)Man(a1-6)[Man(a1-3)]Man
Method in brief: as §1

Man(a1-2)Man(a1-3)Man = target: Man(a1-2)Man(a1-3)Man
Method in brief: as §1

[9] = target: Man(a1-2)Man(a1-3)[Man(a1-2)Man(a1-6)]Man
Method in brief: as §1

[10] = target: Man(a1-2)Man(a1-3)[Man(a1-2)Man(a1-6)]Man(a1-6)[Man(a1-2)Man(a1-2)Man(a1-3)]Man
Method in brief: as §1

[11] = target: Man(a1-2)Man(a1-3)[Man(a1-6)]Man(a1-6)[Man(a1-2)Man(a1-3)]Man(b1-4)GlcNAc(b1-4)GlcNAc
Method in brief: as §1

[12] = target: Man(a1-2)Man(a1-6)[Man(a1-3)]Man(a1-6)[Man(a1-2)Man(a1-2)Man(a1-3)]Man
Method in brief: as §1

[13] = target: Man(a1-2)Man(a1-6)[Man(a1-3)]Man(a1-6)[Man(a1-2)Man(a1-2)Man(a1-3)]Man(b1-4)GlcNAc(b1-4)GlcNAc
Method in brief: as §1

[14] = target: Man(a1-3)[Man(a1-6)]Man(a1-6)[Man(a1-2)Man(a1-3)]Man(b1-4)GlcNAc(b1-4)GlcNAc
Method in brief: as §1

[15] = target: Neu5Ac(a2-3)Gal(b1-3)GalNAc(b1-4)Gal(b1-4)Glc
Method in brief: as §1

[16] = target: Neu5Ac(a2-3)Gal(b1-3)GlcNAc6S
Method in brief: as §1

[17] = target: Neu5Ac(a2-3)Gal(b1-4)GlcNAc(b1-3)Gal(b1-4)GlcNAc(b1-3)[Neu5Ac(a2-3)Gal(b1-4)GlcNAc(b1-3)Gal(b1-4)GlcNAc(b1-6)]GalNAc
Method in brief: as §1

Neu5Ac(a2-6)Gal = target: Neu5Ac(a2-6)Gal
Method in brief: as §1

[18] = target: Neu5Ac(a2-6)Gal(b1-4)GlcNAc(b1-2)[Neu5Ac(a2-6)Gal(b1-4)GlcNAc(b1-6)]Man(a1-6)[Neu5Ac(a2-6)Gal(b1-4)GlcNAc(b1-2)Man(a1-3)][GlcNAc(b1-4)]Man(b1-4)GlcNAc(b1-4)GlcNAc
Method in brief: as §1

[19] = target: Neu5Ac(a2-6)Gal(b1-4)GlcNAc(b1-3)Gal(b1-4)GlcNAc(b1-3)Gal(b1-4)GlcNAc(b1-2)Man(a1-3)[Neu5Ac(a2-6)Gal(b1-4)GlcNAc(b1-3)Gal(b1-4)GlcNAc(b1-3)Gal(b1-4)GlcNAc(b1-2)Man(a1-6)]GalNAc
Method in brief: as §1

[20] = target: Neu5Ac(a2-6)Gal(b1-4)GlcNAc(b1-6)[Gal(b1-3)GlcNAc(b1-3)]Gal(b1-4)Glc
Method in brief: as §1

[21] = target: Neu5Ac(a2-8)Neu5Ac(a2-8)Neu5Ac(a2-3)Gal(b1-4)Glc
Method in brief: as §1

[22] = target: Neu5Gc(b2-6)Gal(b1-4)GlcNAc
Method in brief: as §1

B1: CVN-E41G (protein)
chain: MHHHHHHENLYFQSGNFSQACYNSAIQGSVLTSTCIRTNGGYNTSSIDLNSVIGNVDGSLKWQGSNFIETCRNTQLAGSSELAAECKTRAQQFVSTKINLDDHIAAIDGTLKYE
Q: For B1, which “glycan array binding signal (z-score)” value (Gal4S6S(b1-4)GlcNAc) is on record?
A: -0.19

Q: What about the “glycan array binding signal (z-score)” value (Gal6S(b1-4)Glc) of the same binder?
A: -0.138

Q: And the “glycan array binding signal (z-score)” value [1]?
A: -0.154

Q: And the “glycan array binding signal (z-score)” value [2]?
A: -0.148

Q: And the “glycan array binding signal (z-score)” value [3]?
A: -0.145

Q: What about the “glycan array binding signal (z-score)” value [4] of the same binder?
A: -0.152

Q: And the “glycan array binding signal (z-score)” value [5]?
A: -0.123

Q: What about the “glycan array binding signal (z-score)” value [6] of the same binder?
A: -0.121

Q: And the “glycan array binding signal (z-score)” value (Kdn(a2-3)Gal(b1-4)GlcNAc)?
A: -0.154

Q: And the “glycan array binding signal (z-score)” value [7]?
A: 7.32

Q: And the “glycan array binding signal (z-score)” value [8]?
A: 9.78

Q: And the “glycan array binding signal (z-score)” value (Man(a1-2)Man(a1-3)Man)?
A: 5.5

Q: What about the “glycan array binding signal (z-score)” value [9] of the same binder?
A: 8.72

Q: And the “glycan array binding signal (z-score)” value [10]?
A: 11

Q: What about the “glycan array binding signal (z-score)” value [11] of the same binder?
A: 6.59

Q: And the “glycan array binding signal (z-score)” value [12]?
A: 8.16

Q: What about the “glycan array binding signal (z-score)” value [13] of the same binder?
A: 8.78

Q: And the “glycan array binding signal (z-score)” value [14]?
A: 4

Q: And the “glycan array binding signal (z-score)” value [15]?
A: -0.111

Q: What about the “glycan array binding signal (z-score)” value [16] of the same binder?
A: -0.165

Q: What about the “glycan array binding signal (z-score)” value [17] of the same binder?
A: -0.126

Q: What about the “glycan array binding signal (z-score)” value (Neu5Ac(a2-6)Gal) of the same binder?
A: -0.168

Q: What about the “glycan array binding signal (z-score)” value [18] of the same binder?
A: -0.139

Q: What about the “glycan array binding signal (z-score)” value [19] of the same binder?
A: -0.112

Q: What about the “glycan array binding signal (z-score)” value [20] of the same binder?
A: -0.167

Q: And the “glycan array binding signal (z-score)” value [21]?
A: -0.173

Q: And the “glycan array binding signal (z-score)” value [22]?
A: -0.155
